Measurements reported in PubChem BioAssay AID727 (The Scripps Research Institute Molecular Screening Center, 2007).
Out of some 97,000 compounds screened, about 810 (0.84%) were called active. Only a selection was taken, and actives are over-represented in it overall. Values without a mark were called inactive. Rule as the data show it: active = inhibition above about 19%; inactive = the rest.

Target: Focal adhesion kinase 1 (Homo sapiens) (UniProt Q05397)
Experiment: FAK kinase inhibitors, primary screen, biochemical (AID 727);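 also: 0% = DMSO and 100% = reference compound high control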
Details: biochemical FAK kinase activity assay; hits give high values;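 tested at 7 µM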

Sequence of Focal adhesion kinase 1 (Homo sapiens) (Q05397 whole entry, looked up): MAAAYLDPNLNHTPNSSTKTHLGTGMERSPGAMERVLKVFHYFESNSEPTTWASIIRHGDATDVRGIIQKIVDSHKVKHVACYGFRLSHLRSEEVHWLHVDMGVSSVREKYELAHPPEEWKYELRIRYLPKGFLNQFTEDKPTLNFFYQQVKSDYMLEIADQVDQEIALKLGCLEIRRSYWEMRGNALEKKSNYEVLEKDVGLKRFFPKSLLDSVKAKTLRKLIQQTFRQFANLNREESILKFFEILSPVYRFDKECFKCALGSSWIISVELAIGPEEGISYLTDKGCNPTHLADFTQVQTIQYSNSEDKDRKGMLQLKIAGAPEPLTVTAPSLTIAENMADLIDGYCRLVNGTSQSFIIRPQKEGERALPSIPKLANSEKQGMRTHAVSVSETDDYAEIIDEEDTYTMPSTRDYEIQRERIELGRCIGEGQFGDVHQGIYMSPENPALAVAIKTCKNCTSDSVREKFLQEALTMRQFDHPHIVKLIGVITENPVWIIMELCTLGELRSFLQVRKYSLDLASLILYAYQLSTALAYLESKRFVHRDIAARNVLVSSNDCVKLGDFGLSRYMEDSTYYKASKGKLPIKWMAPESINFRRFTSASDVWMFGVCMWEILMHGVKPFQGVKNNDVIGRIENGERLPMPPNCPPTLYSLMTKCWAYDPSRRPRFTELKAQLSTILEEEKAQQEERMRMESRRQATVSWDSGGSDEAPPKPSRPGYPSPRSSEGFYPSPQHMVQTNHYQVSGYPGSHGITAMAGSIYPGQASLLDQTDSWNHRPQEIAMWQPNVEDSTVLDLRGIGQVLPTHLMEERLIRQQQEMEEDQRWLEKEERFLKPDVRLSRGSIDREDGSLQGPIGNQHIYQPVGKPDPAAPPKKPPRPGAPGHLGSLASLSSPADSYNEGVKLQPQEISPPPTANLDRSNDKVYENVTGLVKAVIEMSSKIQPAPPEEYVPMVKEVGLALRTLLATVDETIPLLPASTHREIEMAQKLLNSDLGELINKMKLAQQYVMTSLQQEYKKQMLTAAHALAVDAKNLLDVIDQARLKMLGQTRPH

SMILES	inhibition
CCOc1cc2[nH]c(=S)n(Cc3ccc(C(=O)NCCOC)cc3)c(=O)c2cc1OCC	1.95%
COc1ncnc2sc3c(c12)CCCC3	3.78%
Oc1ccc(-c2onc3ccc(Cl)cc23)cc1	5.87%
CC(=NCc1ccco1)C1=C(O)c2ccccc2C1=O	27.9% (active)
CSc1ccccc1C(=O)Nc1cccc(C(C)=O)c1	2.46%
CCCc1ccc(OCc2ccc(C(=O)N/N=C/c3cccc([N+](=O)[O-])c3)o2)c(OC)c1	1.02%
COc1cccc(/C=N/NC(=O)C(=O)N2CCCC2)c1	-2.37%
Cc1ccc(S(=O)(=O)/N=C(/Nc2ccccn2)c2ccc(Cl)cc2)cc1	-9%
CN(CC(=O)Nc1cccc2c1CCCC2)S(=O)(=O)c1ccc(Cl)cc1	2.06%
CCn1c(SCc2ccc(C)cc2)nnc1-c1nn(-c2ccccc2)ccc1=O	3.11%
Cc1cccc(N2CCN(C(=O)c3cnn4c(C(F)F)cc(-c5ccccc5)nc34)CC2)c1C	2.11%
O=C(Cc1ncc(C(F)(F)F)cc1Cl)Nc1cccc(Br)c1	-7.54%
Nc1ccccc1SCc1cc([N+](=O)[O-])cc2c1OCOC2	0.81%
CCOC(=O)c1cnc(-c2ccccc2)nc1Oc1ccc(C)cc1	4.12%
CC(C)(C)C(=O)Cn1c(NCCO)nc2ccccc21	1.69%
CCCCOc1ccc(N(CC(=O)NCC2CCCO2)C(=O)CCC(=O)Nc2cc(C)ccn2)cc1 (configuration not stated)	-1.73%
COc1cc(C(=O)Nc2nccs2)cc(OC)c1OC	-2.65%
COC(=O)c1c(NC(=O)CSc2nncs2)sc2c1CCCCC2	19.5% (active)
Oc1ccccc1/C=N/n1c(-c2cccs2)n[nH]c1=S	29.4% (active)
CCOC(=O)c1cc(NC(=O)c2ccc(Cl)cc2)c(=O)oc1-c1ccccc1	-2.61%
CCOC(=O)c1c(NC(=O)CSc2nnc(CNc3ccc(C)cc3C)o2)sc(C)c1C	0.35%
CNC(=O)c1csc(-c2ccccc2)n1	-0.71%

SMILES	inhibition
COc1ccc(NC(=O)ON=C2c3ccccc3-c3ccccc32)cc1	35% (active)
CC(=C1C(=O)c2ccccc2C1=O)N1CCN(c2ccccn2)CC1	-0.27%
Cc1ccc(SCC(=O)NC(=O)NCc2ccco2)c(C)c1	6.63%
Cc1cc(NC(=O)c2cnn3cccnc23)n(-c2ccccc2)n1	20.4% (active)
COc1ccc(-c2oc3ncn(Cc4ccco4)c(=N)c3c2-c2ccc(OC)cc2)cc1	3.43%
O=C(NC1CCN(C(=S)NCc2ccco2)CC1)c1ccc(F)cc1	2.16%
Cc1nonc1NC(=O)c1ccccc1Br	-1.88%
C=CCn1c(=O)c2ccccc2n2c(SCC(=O)N3CCCc4ccccc43)nnc12	5.22%
Cc1ccc(C(=O)OC2=CC(=O)CC(C)(C)C2)cc1	1.07%
Cc1cc(NC(=O)Nc2ccccc2)n(-c2ccccc2)n1	-1.43%
COc1ccc(C2CC(=O)Nc3sc(=N)c4c(N)c(C#N)c(N)nc4c32)cc1OC (configuration not stated)	-1.85%
O=[N+]([O-])c1ccc(C=Nc2ccc(Cl)cc2Cl)s1	20.7% (active)
O=C(CSc1nc2[nH]ncc2c(=O)n1-c1ccccc1)N1CCCc2ccccc21	0.8%
CN(C)/C=C(\C#N)C(=O)c1cccnc1Oc1ccc(F)cc1F	-5.85%
CCn1c(SC)nc(O)c(C(c2ccc(OC)c(O)c2)c2c(O)nc(SC)n(CC)c2=O)c1=O	-2.86%
O=C(Nc1ccc(-n2ccnc2P(=O)(O)c2ccccc2)cc1)c1ccccc1Br	22.8% (active)
Cc1ccc(NC(=S)NC(=O)c2ccc(-c3ccccc3)cc2)c(C)c1	1.93%
CCC(C)(C(=O)NC1CCCCC1)N(C)C(=O)c1ccc2c(c1)OCO2 (configuration not stated)	-1.51%
CCN(c1ccccc1)S(=O)(=O)c1ccc(C(=O)Nc2nccs2)cc1	1.43%
Cn1c(SCC(=O)N2CCCc3ccccc32)nc2ccccc2c1=O	37.7% (active)
Nn1c(Cc2cccc3ccccc23)nnc1SCC(=O)N1CC(=O)Nc2ccccc21	-1.43%
CCC(C)NC(=O)CCCc1ccccc1 (configuration not stated)	2.61%

SMILES	inhibition
COCCn1c(C)cc(C(=O)CSc2ncnc3sc4c(c23)CCC4)c1C	83.3% (active)
Cc1cc(C)n(-c2nc(SCC(=O)N3CCCC3)c3c4c(sc3n2)CCCC4)n1	1.79%
Cc1no[n+]([O-])c1COc1ccccc1/C=C1\NC(=S)NC1=O	1.38%
Brc1ccc(/C=N/N2CCN(C3c4ccccc4-c4ccccc43)CC2)s1	-1.5%
COc1cc(C2CC(=O)c3cnc(NC(C)=O)nc3C2)cc(OC)c1OC (configuration not stated)	0.08%
Cc1ccc(-n2nc3ccc(NC(=O)/C=C/c4ccco4)cc3n2)cc1C	19.2% (active)
CCc1ccc2nc3sc(C(=O)Nc4nnc(CC)s4)c(N)c3cc2c1	33.3% (active)
C#CCN(N(C)c1ncc(C(F)(F)F)cc1Cl)S(=O)(=O)c1ccc2ccccc2c1	-0.5%
Cc1cccc(COc2ccccc2/C=N/Nc2ccc([N+](=O)[O-])cc2)c1	14.6%
CC(C)(C)C(=O)c1cnc(Nc2ccccc2)s1	4.36%
OC(CN=c1sc2ccccc2n1CC(O)COc1ccccc1)COc1ccccc1 (configuration not stated)	0.61%
CC(C)CC[n+]1ccn(C2=C([O-])c3ccccc3C(=O)/C2=N\S(=O)(=O)c2ccccc2)c1	0.45%
Cc1[nH]c2ccccc2c1C(=O)COC(=O)C(C)C	-1.84%
CCOc1ccc(C(O)Cn2c(=N)n(CCN3CCCCC3)c3ccccc32)cc1 (configuration not stated)	0.54%
N#CC1=C(N)N(c2ccccc2)C2=C(C(=O)CCC2)C1c1ccccc1 (configuration not stated)	0.57%
CCOC(=O)CC(=O)CSc1nc(-c2ccccc2)cc(-c2ccc(Cl)cc2)c1C#N	-8.83%
O=c1c2c(nc3nc[nH]n13)CCC2	-0.92%
CC(=O)c1cccc(NC(=O)N2CCCC2C(=O)NCCc2ccccc2)c1 (configuration not stated)	-0.1%
CCCOc1ccc(NC(=O)C2CCCNC2=O)cc1 (configuration not stated)	40.2% (active)
Cc1cccc(N(C(=O)Cc2cccs2)C(C(=O)NC2CCCC2)c2ccsc2)c1 (configuration not stated)	2.56%
COc1ccc(C(=S)Nc2ccccc2)cc1	-5.15%
Cc1ccc(/C=N/NC(=O)Cn2nc(C)c(Br)c2C)o1	-0.29%

SMILES	inhibition
Nc1nc(SCc2ccccc2Cl)n[nH]1	1.47%
Cc1c(NC(=O)c2cc(-c3ccc(Cl)s3)nc3ccccc23)c(=O)n(-c2ccccc2)n1C	2.95%
Cc1cc(C)c2c3c(sc2n1)C(c1ccccc1)C(C#N)=C(N)O3 (configuration not stated)	1.94%
COc1nc(-c2ccc(Cl)cc2)ccc1-c1noc(-c2cccs2)n1	-0.49%
CN(CCO)Cc1csc2ccc(Br)cc12	-0.2%
COc1ccc(C)cc1N(C)C(=O)c1coc(=O)c2ccccc12	1.58%
Cc1ccc(C(=O)N/C(=C/c2ccco2)C(=O)NCCc2c[nH]c3ccccc23)cc1C	4.25%
O=C1CCN(C(=O)Nc2ccccc2)N1	-0.01%
Cc1nn(C)c(Oc2ccccc2)c1CCNS(=O)(=O)c1ccc(F)cc1	0.76%
CC(c1ccccn1)N(CCN(C)C)C(=S)Nc1ccccc1F (configuration not stated)	-1.18%
O=C(c1ccc2c(c1)C(=O)N(c1ccc(Cl)cc1)C2=O)N1CCN(c2ccccn2)CC1	22.9% (active)
NC(=O)c1ncc(C(F)(F)F)cc1Oc1ccc(F)cc1	1.7%
CCN(CC)S(=O)(=O)c1ccc(N(C)Cc2ccc(C(F)(F)F)cc2)nc1	-0.16%
Cn1c2ccccc2n2c(=O)c(=O)n(CC(=O)c3ccc(F)cc3)nc12	-3.16%
Cc1nn(Cc2ccc(C(=O)N3N=C(C(F)F)CC3(O)C(F)F)cc2)c(C)c1[N+](=O)[O-] (configuration not stated)	-1.38%
C=CCNc1nc(N)c(C(=C(C#N)C#N)c2ccccc2)s1	9.82%
COC(=O)c1[nH]c2ccccc2c1NS(=O)(=O)c1ccc(OC)cc1OC	0.04%
CC(=NCc1ccco1)c1c(C(F)(F)F)[nH]n(-c2nc3ccccc3s2)c1=O	5.23%
O=C(Nc1cccc2ncccc12)c1ccc(-c2ccc(Cl)cc2Cl)o1	9.2%
CCOC(=O)c1c(NC(=O)CSc2nnc(C)c(=O)[nH]2)sc2c1CCC2	-5.37%
COc1ccc(CC(NC(C)=O)C(=O)N2CCN(C(=O)Nc3cccc(Cl)c3)CC2)cc1OC (configuration not stated)	-1.84%
O=[N+]([O-])c1cccc(-c2nnc3c4ccccc4c4ccccc4n23)c1	17.7%

SMILES	inhibition
CCn1c(SCC(=O)Nc2nc(C)cs2)nnc1C(C)NC(=O)c1ccccc1 (configuration not stated)	-0.18%
Clc1ccccc1-c1cc(COc2ccc3ccccc3c2)no1	5.83%
CCc1ccccc1NC(=O)CSc1nnc([C@@H](NC(=O)OC(C)(C)C)C(C)CC)o1 (some centres not stated)	25.9% (active)
Cc1ccc(-c2nn(C(C)(C)C)c3ncnc(N)c23)cc1	38.8% (active)
Cn1c(SCC(=O)C(C)(C)C)nnc1-c1ccccn1	-1.08%
COc1ccc(CN(Cc2ccco2)S(=O)(=O)c2ccc(S(=O)(=O)N3CCCC3)cc2)cc1	-0.01%
CCOc1ccc(NC(=O)CC2NCCNC2=O)cc1 (configuration not stated)	0.06%
CCN(CC)S(=O)(=O)c1cccc(C(=O)Nc2ccccc2)c1	7.09%
S=c1[nH]nc(-c2ccco2)n1/N=C/c1ccc(Br)s1	15.6%
CCN(c1ccccc1)S(=O)(=O)c1ccc(NC(=O)C(C)(C)C)cc1	-0.76%
CC(=O)c1ccc(Cc2ncc(C(F)(F)F)cc2Cl)s1	32.1% (active)
CCN1CCN(C(=O)C2(NC(=O)Nc3cccc(F)c3)CCCCC2)CC1	-0.58%
CS(=O)(=O)Nc1cccc(C2=NN(S(=O)(=O)c3ccccc3)C(c3cccs3)C2)c1 (configuration not stated)	1.03%
CNC(=O)CSc1nnnn1-c1ccc(C)cc1C	2.36%
Cc1cc(=O)oc(C)c1C(=O)N1CCCCC1	-3.95%
CCN(CC)Cc1cc(C(C)=O)ccc1O	-1.48%
Cc1nn(CC(=O)Nc2ccc3c(c2)nc(CN2CCCCC2)n3C)c(=O)c2ccccc12	3.98%
c1ccc(CSc2nnc(-c3ccco3)n2Cc2ccccc2)cc1	-5.27%
COc1cc(OC)c(NC(=O)c2ccc(Br)o2)cc1Cl	2.86%
